Screens deposited in PubChem by The Scripps Research Institute Molecular Screening Center.
CHO-K1 Ca antag = counter-screen for M1 antagonists: effect in parental CHO-K1 cells; ATP-induced calcium, Fluo-8 fluorescence; inhibition, % at 3 µM; 360,000 tested, 0.6% active; AID 602250;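 active means inhibition above a per-plate cutoff, the plate's mean sample inhibition plus 3 SD, cut at about 24% in these data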;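 further: 0% = DMSO plus EC80 ATP and 100% = DMSO alone without ATP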
M1 PAM parental = nonselective calcium activators in parental CHO-K1 cells, primary screen, counter-screen for M1 PAM project, cell-based, Fluo-8 calcium fluorescence, full deck, 1536-well; ATP EC20; 0% at ATP EC20, 100% at ATP max; activation, % at 3 µM; 360,000 tested, 0.02% active;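 active means activation above the run cutoff, the mean activation of all test compounds plus 3 SD, cut at about 40% in these data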;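 further: peak over basal fluorescence ratio in a 140 s read after ATP addition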
CHRM1 PAM = human M1 muscarinic receptor positive allosteric modulators, primary screen, CHO-K1 cells, Fluo-8 calcium fluorescence, 1536-well; activation, % at 3 µM; 360,000 tested, 0.088% active; AID 588819, 2011; CHO-K1 hM1, ACh EC20; 0% = ACh EC20, 100% = maximal ACh; Muscarinic acetylcholine receptor M1 (Homo sapiens), P11229; in the data active means activation above about 19%, passing the limit was not always enough
Target sequence (P11229 whole entry, looked up): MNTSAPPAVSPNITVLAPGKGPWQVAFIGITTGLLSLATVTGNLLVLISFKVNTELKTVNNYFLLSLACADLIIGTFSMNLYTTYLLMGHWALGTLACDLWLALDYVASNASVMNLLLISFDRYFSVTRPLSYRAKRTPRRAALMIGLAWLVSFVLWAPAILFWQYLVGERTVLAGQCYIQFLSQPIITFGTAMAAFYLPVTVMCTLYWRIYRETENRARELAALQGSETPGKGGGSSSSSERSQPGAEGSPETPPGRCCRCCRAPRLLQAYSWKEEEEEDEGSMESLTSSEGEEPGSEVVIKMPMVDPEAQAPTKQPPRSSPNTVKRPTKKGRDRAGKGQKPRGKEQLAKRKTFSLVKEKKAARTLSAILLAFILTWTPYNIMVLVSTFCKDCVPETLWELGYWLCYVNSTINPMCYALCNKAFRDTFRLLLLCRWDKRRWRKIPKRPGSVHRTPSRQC
M1 ag parental = counter-screen for M1 agonists: effect in parental CHO-K1 cells; Fluo-8 calcium fluorescence; scaled to maximal ATP response, vehicle zero; activation, % at 3 µM; 360,000 tested, 0.48% active; in the data active means activation above about 15%;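 further: untransfected CHO-K1 host cells lacking M1 receptor as counterscreen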
CHRM1 agonist = human M1 muscarinic receptor agonists, primary screen, Fluo-8 calcium fluorescence, CHO-K1 cells, HTS. CHO-K1 hM1, agonist mode; 0% DMSO, 100% acetylcholine EC100. AID 588814, 2011. activation, % at 3 µM. 360,000 tested, 0.33% active;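 active means activation above the run's mean compound activation plus 3 SD, cut at about 16% in these data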;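 further: peak over basal fluorescence ratio within a 140 s kinetic read after compound addition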
CHRM1 antagonist = human M1 muscarinic receptor antagonists, primary screen, CHO-K1 cells, Fluo-8 calcium fluorescence, 1536-well. CHO-K1 hM1, ACh EC80 antagonist. inhibition, % at 3 µM. 360,000 tested, 1.3% active. AID 588852, 2011;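 active means percent inhibition above its own plate's cutoff, namely the mean of that plate's compound wells plus 3 SD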;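 further: peak over basal fluorescence ratio during 140 s after agonist addition; 0% = ACh EC80 plus DMSO and 100% = DMSO alone without agonist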
Numbers without * were called inactive; . = no result given. The list is not random: actives were taken first. Their share in the collection is about 2.4%.

SMILES	CHO-K1 Ca antag	M1 PAM parental	CHRM1 PAM	M1 ag parental	CHRM1 agonist	CHRM1 antagonist
COc1ccc(NS(=O)(=O)c2cc(NC(=O)CCNC(C)=O)ccc2N2CCCCC2)cc1	-11.4	17.9	-11.3	0.6	-5.3	44.0*
COC(=O)CCCCCCCCCCN1CCCCC1	-3.6	15.9	-24.0	1.6	-7.8	27.4*
CCOC(=O)N1CCC(N2CCCC(CO)(Cc3ccccc3C)C2)CC1 (stereo not drawn)	-3.0	1.4	-19.7	0.0	-10.1	26.3*
CS(=O)(=O)c1ccc(-c2csc(C(O)c3cccc(Cl)c3)n2)cc1 (stereo not drawn)	4.5	-10.7	-11.1	1.6	-1.0	5.2
O=C(NCCOc1ccccc1)C1CCC(=O)N(CCN2CCOCC2)C1 (stereo not drawn)	-18.8	11.0	2.7	0.3	-0.8	-0.6
CCOc1ccc(NCc2cccn2-c2nnc(N3CCC(C(=O)NCCCN4CC(C)CC(C)C4)CC3)s2)cc1 (stereo not drawn)	-2.4	-16.7	-22.9	1.1	-6.2	97.9*
Cn1c(CN2CCCC2)nc2cc(NC(=O)c3ccco3)ccc21	-2.9	0.7	1.6	0.1	-7.3	-0.4
COc1cccc(CC2(CO)CCN(Cc3cnc(N4CCOCC4)s3)CC2)c1	-5.8	-0.5	1.8	0.5	-5.3	-0.2
FC(F)(F)c1cnc(NNC(=S)Nc2ccccc2Cl)c(Cl)c1	7.7	11.5	-2.4	15.9*	4.1	13.4
COCCn1c(Cc2ccccc2)nnc1SCC(=O)NC1CC1	18.1	-8.6	-0.9	-0.1	-3.3	-3.9
CCOC(=O)C1CCN(c2ncnc3c2oc2ccc(Cl)cc23)CC1	27.2*	-5.2	-6.3	1.4	-0.9	5.7
Cc1cc(Nc2cccc(Cl)c2)nc(-c2ccccc2O)n1	43.1*	8.6	8.2	6.0	-5.3	-14.3
Cc1sc2nc(CN3CCOCC3)nc(N3CCC(C(N)=O)CC3)c2c1C	25.1*	-15.9	12.6	0.1	0.8	-12.5
CCCC1C2C(=O)N(c3cccc(C)c3)C(=O)C2ON1c1ccccc1 (stereo not drawn)	-0.4	7.0	4.2	16.8*	-0.3	-0.7
COc1cc(/C=C2\SC(=S)N(NC(=O)c3ccc(O)cc3)C2=O)ccc1O	13.3	-20.8	-13.4	23.5*	37.2*	35.2
CCOc1ccc(-c2n[nH]c(C)c2Oc2ccc(OC)cc2)c(O)c1	24.3*	-7.0	-5.9	-0.2	-3.8	7.6
Cn1c(=O)c2c(nc(Oc3ccccc3Br)n2C)n(C)c1=O	-9.1	3.4	7.5	0.9	-0.7	-17.5
COc1cccc(NC(=O)C2CCN(S(=O)(=O)c3ccc4c(c3)CC(C)N4C(C)=O)CC2)c1 (stereo not drawn)	-15.2	3.0	-4.5	9.2	-0.3	3.9
CC(=O)N1CCCC(C)(C(=O)Nc2ccc3oc(C)nc3c2)C1 (stereo not drawn)	26.8*	-14.2	8.2	0.2	-1.6	-9.7
O=C(c1cccc(-c2ccccc2F)c1)N1CC[C@@H](N2CCC(O)CC2)[C@H](O)C1	-5.0	-6.4	0.6	1.0	-3.7	-1.0
CN(C)/C=N/NC(=O)C1Cc2c(ccc3ccccc23)O1 (stereo not drawn)	-0.2	17.6	7.0	16.0*	-3.8	-10.5
CCCCOc1ccc(C(=O)N2CCC(C)CC2)cc1	-2.3	8.5	7.3	-0.1	-4.0	0.4
O=C(COC(=O)c1cccc(Cl)c1)NCCN1C(=O)CSC1=O	-10.5	9.2	-2.0	0.4	-4.7	-3.9
CCc1c(C)sc(NC(=O)c2cc(-c3ccc(O)cc3)on2)c1C#N	32.6*	-10.8	-0.1	-0.3	-1.9	-6.3
O=C(N/N=C/C=C/c1ccccc1[N+](=O)[O-])c1ccncc1	-2.6	1.4	6.7	0.0	-2.1	-19.1
SMILES	CHO-K1 Ca antag	M1 PAM parental	CHRM1 PAM	M1 ag parental	CHRM1 agonist	CHRM1 antagonist
CN(C)c1ccc(/C=N/n2c(-c3ccccc3Br)n[nH]c2=S)cc1	-4.0	12.7	-24.7	1.8	-6.1	32.4*
C=CCN(CC=C)CCCOc1ccccc1C(=O)OC	-10.9	27.3	7.4	0.5	-10.3	-13.8
COc1cc(NS(=O)(=O)c2c(C)oc3c(F)c(F)c(F)c(F)c23)cc(OC)c1OC	-4.5	3.7	-4.9	3.4	-2.4	7.6
O=C(CN1CCc2ccccc2C1)Nc1ccccc1C(=O)NC1CC1	-10.8	1.9	0.3	1.8	-2.8	2.0
CCN(CC)CCC(=O)N1c2ccccc2Sc2ccc(NC(=O)OC)cc21	-6.5	0.4	-25.6	0.5	-8.8	23.5
Cn1c(-c2cccc([N+](=O)[O-])c2)cnc1NCc1cccc([N+](=O)[O-])c1	-17.1	16.0	-18.3	2.4	-5.0	19.0
CN(C)[C@@H]1CCC[C@H]1OC(=O)C(c1ccccc1)c1ccccc1	-7.1	2.9	-25.5	-0.2	-6.8	91.7*
COc1ccc(C(O)c2ncc(-c3cccc(OCc4ccccc4)c3)[nH]2)cc1F (stereo not drawn)	-5.3	2.7	-0.3	0.5	-1.9	-2.7
Cc1ccc(NS(=O)(=O)c2ccc(-n3cccn3)cc2)cc1F	-7.4	4.4	-6.7	5.2	1.1	10.1
COc1cc(-c2nc(-c3ccc4c(c3)-c3ccccc3S4(=O)=O)c(-c3ccccc3)[nH]2)cc(OC)c1OC	15.5	-0.6	-5.3	2.4	-2.3	21.9
COc1ccc(NC(=S)N(CCCN2CCCCC2)Cc2cccs2)cc1	4.5	-3.9	-21.8	0.4	-8.9	59.4*
COCCCNC(=O)C[C@@H]1C[C@@]2(C(=O)OC)CCCCC=C2N(CCC2=CCCCC2)C1=O	-3.0	9.4	.	2.2	.	.
COc1ccc(NC(=O)CSc2n[nH]c(CNc3cccc(C)c3)n2)cc1	1.7	11.2	12.6	1.1	0.6	-11.8
CSC1=NC=C(C#N)C2=NC(c3c(Cl)cccc3Cl)NN12 (stereo not drawn)	5.8	5.8	-3.0	-0.4	-9.5	11.5
CC(=O)N1c2ccc(S(=O)(=O)N3CCC(C(=O)N4CCN(c5cc(Cl)ccc5C)CC4)CC3)cc2CC1C (stereo not drawn)	25.8*	-18.4	-15.6	12.2	2.1	47.7*
O=C(NCc1ccccc1)c1onc(CS(=O)(=O)c2ccccn2)c1C(=O)NCc1ccccc1	-8.1	6.7	4.1	0.1	-0.8	1.0
CC(=O)Nc1cccc(OCC(=O)Nc2ccccc2)c1	-8.4	1.8	6.5	0.8	1.3	-5.3
COc1ccc(C(C(=O)NC2CCCC2)N(C(=O)c2ccoc2C)c2ccc(C)c(C)c2)cc1 (stereo not drawn)	24.7*	-13.9	-5.6	-0.7	-9.6	8.0
Nc1cc(S(=O)(=O)N2CCOCC2)ccc1Oc1cccc(Br)c1	24.0*	-2.6	9.2	2.6	0.5	2.2
